Bioassay records deposited in PubChem by several laboratories.
Rows were chosen to be rich in hits. Some 0.95% of all compounds tested hit in one or more screens of this group.
SKBR3 24h inh: SK-BR-3 proliferation inhibitors, primary screen, cell-based, human, 24 h | SK-BR-3 viability, CellTiter-Glo ATP luminescence; hits give low values | viability, % at 10 µM | hit rate 0.47% among 41,000;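 active = viability at or below the median of all test compounds minus 3 SD, in both replicates if run twice, cut at about 45% in these data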;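 also: 100% = median untreated cell wells and 0% = median positive control drug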
Cdc25B block: inhibitors of Cdc25B phosphatase catalytic domain, primary screen, biochemical, OMFP fluorescence | recombinant Cdc25B, OMFP fluorescence Ex485/Em525 | hit rate 0.1% among 65,000 | M-phase inducer phosphatase 2 (Homo sapiens), P30305 | AID 368, 2006 | inhibition, %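 (compounds tested at 10 µM final in the well)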; in the data active = inhibition above about 50%
Target sequence (P30305 whole entry, looked up, the tested form may be a part): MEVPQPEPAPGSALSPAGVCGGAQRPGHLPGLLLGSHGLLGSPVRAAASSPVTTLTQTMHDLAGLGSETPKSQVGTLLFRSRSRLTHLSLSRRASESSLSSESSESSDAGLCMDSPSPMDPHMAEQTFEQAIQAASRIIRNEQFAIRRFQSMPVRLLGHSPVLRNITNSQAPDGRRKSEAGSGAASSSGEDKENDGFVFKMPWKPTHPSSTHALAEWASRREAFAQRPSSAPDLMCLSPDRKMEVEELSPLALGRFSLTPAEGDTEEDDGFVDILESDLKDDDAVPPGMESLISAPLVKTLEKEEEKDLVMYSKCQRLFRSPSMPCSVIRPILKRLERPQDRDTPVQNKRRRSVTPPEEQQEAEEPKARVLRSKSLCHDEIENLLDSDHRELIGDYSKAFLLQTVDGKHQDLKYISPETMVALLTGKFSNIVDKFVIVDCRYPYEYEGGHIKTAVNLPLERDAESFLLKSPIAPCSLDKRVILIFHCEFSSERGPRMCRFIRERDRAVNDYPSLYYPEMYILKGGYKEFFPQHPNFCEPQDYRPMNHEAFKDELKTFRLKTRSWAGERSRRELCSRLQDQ
WNV protease inh: inhibitors of WNV NS2B-NS3 protease, primary screen, biochemical, fluorogenic substrate | Genome polyprotein (West Nile virus), P06935 | fluorogenic substrate Ex360/Em465; hits give low values | z-score (test concentration not listed) | hit rate 0.18% among 65,000 | AID 577, 2007; in the data active = z-score below about -3
PKA kinase inh: inhibitors of human PKA kinase activity, primary screen, biochemical, ATP-depletion luminescence, Kemptide substrate; inhibition, % at 6 µM; PKA Kemptide phosphorylation, Kinase-Glo ATP luminescence; cAMP-dependent protein kinase catalytic subunit alpha (Homo sapiens), P17612; hit rate 0.1% among 65,000;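 active = inhibition above the screen-wide mean inhibition plus 3 SD, cut at about 21% in these data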
MKP-1 inh: MKP-1 phosphatase inhibitors, primary screen, biochemical, in vitro; inhibition, %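 (compounds tested at a single concentration somewhere between 10 and 100 µM)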; Dual specificity protein phosphatase 1 (Homo sapiens), P28562; hit rate 0.15% among 65,000; recombinant MKP-1, OMFP hydrolysis fluorescence;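 active = inhibition above about 50%, limit read from the data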;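 also: 0% = DMSO max control wells and 100% = wells with enzyme stopped by NaOH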
ROCK2 inh: inhibitors of human ROCK2 kinase, primary screen, biochemical, high-throughput, luminescence | Rho-associated protein kinase 2 (Homo sapiens), O75116 | purified ROCK2, Kinase-Glo ATP depletion luminescence | inhibition, % at 6 µM | hit rate 0.35% among 60,000 | AID 604, 2007;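 active = inhibition above the screen-wide mean inhibition plus 3 SD, cut at about 18% in these data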;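 also: plate controls were DMSO wells for no effect and Y-27632 control wells after no-enzyme background subtraction for full effect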
Active calls of the source: *; . = no result shown.

SMILES	SKBR3 24h inh	Cdc25B block	WNV protease inh	PKA kinase inh	MKP-1 inh	ROCK2 inh
CCN1CCN(CCCNc2ncnc3nc[nH]c23)CC1	.	-4	-0.59	7	9	7
Cc1noc(C)c1CSCC(=O)OCC(=O)NC1CCCCC1	32*	-14	0.28	6	-5	.
CCCc1cc(C(=O)Cc2ccc(F)cc2)c(O)cc1O	16*	-5	-1	5	-11	8
CCOC(=O)c1[nH]c2ccc(OC)cc2c1NC(=O)c1ccc2c(c1)OCO2	76	-6	0.61	1	16	.
Brc1cccc(-c2cnc3n2CCCCC3)c1	89	2	-4.2*	3	-6	0
CN(CC1CCCO1)S(=O)(=O)c1ccc(C(=O)Nc2nc(-c3ccccn3)cs2)cc1 (centres undefined)	.	-16	1.6	5	7	6
CCCCS(=O)(=O)/C=C\C1C2C=CC(C2)C1S(=O)(=O)CCCC (centres undefined)	.	-12	0.96	-5	7	-7
COc1ccc(C(=O)n2ccc(C)n2)cc1Br	86	-1	-0.37	1	11	1
CCN1CCN(c2nc3c(c(=O)[nH]c(=O)n3C)n2CCCSc2ncccn2)CC1	89	2	-3.8*	2	-13	5
COc1cc(C)nc(Oc2ccc(=O)n(C)n2)n1	91	-27	0.65	7	-16	1
O=C(Nc1ccccn1)C1CCN(S(=O)(=O)c2cccc3nonc23)CC1	.	3	1.4	6	11	.
COc1ccc(N2C(=O)C(CC(=O)O)S/C2=C\C(C)=O)cc1 (centres undefined)	31*	-14	1.5	4	14	.
Cc1cc(C)nc(-n2nc(C)cc2Nc2ccccc2)n1	88	-13	0.56	10	12	5
CC(C)Cc1cc(C(=O)NCCCN2CCOCC2)no1	.	-2	0.16	-3	-7	2
OCCNC1=NCCN1	73	0	-3.2*	4	-3	1
C1=C(c2ccccc2)CCN(c2ncnc3nc[nH]c23)C1	.	-10	-0.34	18	-4	24*
Cc1ccc(-c2nn3c(C)nnc3s2)cc1NC(=O)c1ccc(-c2cccc(Cl)c2)o1	33*	1	-0.83	0	40	10
Nc1ccc2[nH]ncc2c1	84	-20	-0.26	0	-7	32*
CCOC(=O)c1c(NC(=O)Cc2cccs2)sc(C)c1C	.	-14	-1.4	-3	-6	-1
Cc1nn(-c2ccccc2)c(OC(=O)c2cccs2)c1S(=O)(=O)c1ccccc1	.	5	-1.2	-4	-9	0
CC1(C)Cc2c(c(-c3ccco3)nc3n[nH]c(N)c23)CO1	103	1	0.95	31*	15	2
CCC(=O)Nc1ccc(C(=O)Cn2nc(C(=O)O)c3ccccc3c2=O)cc1	.	-2	-1.1	11	7	33*
c1cn(CCCNc2ncnc3nc[nH]c23)cn1	.	-6	-0.79	18	17	40*
COc1ccc2[nH]c(=O)c(CN(Cc3ccccc3OC)Cc3nnnn3CC3CCCO3)cc2c1 (centres undefined)	.	-13	1	1	40	4
CCOC(=O)c1sc2nc(-c3ccco3)c3c(c2c1N)CC(C)(C)OC3	84	7	0.3	7	38	1
SMILES	SKBR3 24h inh	Cdc25B block	WNV protease inh	PKA kinase inh	MKP-1 inh	ROCK2 inh
C=CCn1c(SCC(=O)/C(C#N)=C(\C)N)nnc1C1CCCCC1	.	3	-0.43	2	8	-4
Nc1nc(NC(=O)c2cccc(S(=O)(=O)N3CCCCCC3)c2)nc(-c2ccccc2)n1	88	-10	-0.96	-1	28	.
CCOC(=O)C1CCN(C(=O)CSC2=NCCS2)CC1	.	-13	2.2	0	-6	0
O=C(CSc1ncc(-c2ccc(F)cc2)[nH]1)Nc1cccc(O)c1	93	-2	-0.57	9	-21	25*
COc1ccccc1CN(Cc1cc2cc(C)ccc2[nH]c1=O)Cc1nnnn1CC1CCCO1 (centres undefined)	37*	-15	1.9	8	32	3
c1nc(N2CCOCC2)c2[nH]cnc2n1	112	-3	-1.3	15	-2	26*
COc1cc(C2c3c(oc4c(C)cc(C)cc4c3=O)C(=O)N2Cc2cccnc2)ccc1O (centres undefined)	35*	-4	0.56	-1	5	-1
